According to PubChem BioAssay:
Active and inactive are the calls of the source.

Columns and labels:
[1] = system: Plasmodium falciparum Sir2 (PF13_0152, Sir2A); assay: Plasmodium falciparum Sir2A binding compounds – biochemical, small-molecule microarray, 635 nm fluorescence, primary screen (AID 1098); settings: fluorescence 635 nm, higher = more signal;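 also: score merges spot fluorescence intensity with its signal-to-noise ratio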
[2] = probe aDKK1 binding to arrayed compounds – biochemical, biotinylated probe, 635/667 nm fluorescence, primary screen (AID 1099); settings: small-molecule microarray, higher = more signal;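 also: score merges 667nm spot fluorescence with signal to noise across triplicate slides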
[3] = probe aCHRDL2 binding to arrayed compounds – biochemical, biotinylated probe, 635/667 nm fluorescence, primary screen (AID 1100); settings: small-molecule microarray, higher = more signal
[4] = change in splice reporter luminescence, either direction, cell-based, HEK293, spliceosome inhibition project, primary screen (AID 1101); settings: HEK293 splicing luciferase reporter, 24 h, higher = more signal, called active from +8 up or from −8 down;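 also: HEK293 cells carrying a splicing-competent luciferase reporter gene; test concentration not given here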
[5] = molecular target: Fibroblast growth factor 10 (Homo sapiens) (UniProt O15520); assay: compounds binding fibroblast growth factor 10 – biochemical, small-molecule microarray, 635 nm fluorescence, primary screen (AID 1102); settings: FGF10 binding, fluorescence 635 nm, higher = more signal
[6] = system: glycogen synthase kinase-3 (GSK3A per assay name; protocol says GSK3B); assay: compounds binding glycogen synthase kinase-3 – biochemical, small-molecule microarray, 635 nm fluorescence, GSK3A, primary screen (AID 1103); settings: fluorescence 635 nm, higher = more signal; also: the record names both GSK3A and GSK3B
[7] = molecular target: Epidermal growth factor receptor (Homo sapiens) (UniProt P00533); assay: compounds binding epidermal growth factor receptor – biochemical, small-molecule microarray, 635 nm fluorescence, primary screen (AID 1104); settings: EGFR binding, higher = more signal;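 also: score merges 667 nm emission intensity with spot signal to noise over triplicate slides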
[8] = molecular target: Follistatin-related protein 3 (Homo sapiens) (UniProt O95633); assay: compounds binding follistatin-related protein 3 – biochemical, small-molecule microarray, 635 nm fluorescence, primary screen (AID 1105); settings: FSTL3 binding, higher = more signal;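 also: score merges emission near 667 nm and signal to noise per printed spot across three slides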
[9] = molecular target: Dickkopf-related protein 1 (Homo sapiens) (UniProt O94907); assay: small molecules binding DKK1 protein – biochemical, small-molecule microarray, 635 nm fluorescence scan, primary screen (AID 1106); settings: higher = more signal;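 also: score merges emission near 667 nm with signal to noise over three replicate slides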
[10] = system: Inhibin beta A chain (activin A); assay: small molecules binding activin A – biochemical, small-molecule microarray, 635 nm fluorescence scan, primary screen (AID 1107); settings: INHBA, higher = more signal;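 also: mouse activin A protein probed at 4.33 µg/mL on printed slides; score merges bound-protein fluorescence near 667 nm with spot signal-to-noise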
[11] = system: Human papillomavirus type 1a protein E7 (residues 44-93); assay: small molecules binding HPV E7 44-93 – biochemical, small-molecule microarray, residues 44-93, 635 nm fluorescence, primary screen (AID 1108); settings: fluorescence 635 nm, higher = more signal;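 also: E7 fragment applied at 1 µg/mL in TBST for 1 h at 4 C; score combines spot fluorescence with its signal to noise ratio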
[12] = hepatitis C replication reporter changes, two-sided – Huh7 cells, luciferase reporter, HCV replication inhibitor project, primary screen (AID 1109); settings: Huh7 HCV replicon luciferase reporter, 48 h; higher = more signal;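 also: huh7 hepatoma cells harbouring a luciferase neomycin HCV replicon reporter; luciferase luminescence as measure of HCV replicon replication; test concentration not given here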
[13] = molecular target: Left-right determination factor 2 (Homo sapiens) (UniProt O00292); assay: small molecules binding LEFTY2 protein – biochemical, small-molecule microarray, 635 nm fluorescence scan, primary screen (AID 1110); settings: higher = more signal
[14] = molecular target: Calmodulin-1 (Homo sapiens) (UniProt P0DP23); assay: small molecules binding calmodulin-1 with EGTA – biochemical, small-molecule microarray, Cy5-labelled CALM1, profiling panel (AID 1111); settings: Cy5-CALM1 binding fluorescence, higher = more signal;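 also: labelled calmodulin applied in Tris saline Tween buffer holding calcium plus EGTA and DTT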
[15] = molecular target: Calmodulin-1 (Homo sapiens) (UniProt P0DP23); assay: small molecules binding Ca-loaded calmodulin-1 – biochemical, small-molecule microarray, Cy5-labelled CALM1, plus calcium, artefact control for SMM control-protein annotation, profiling panel (AID 1112); settings: Cy5-CALM1 binding fluorescence, higher = more signal;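 also: score merges spot fluorescence with signal to noise from triplicate slides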
[16] = probe aWnt5a binding to arrayed compounds – biochemical, biotinylated probe, 635/667 nm fluorescence, primary screen (AID 1113); settings: small-molecule microarray, higher = more signal;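 also: score merges 667 nm fluorescence intensity with signal-to-noise per printed feature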
[17] = probe aShh binding to arrayed compounds – biochemical, biotinylated probe, 635/667 nm fluorescence, primary screen (AID 1114); settings: small-molecule microarray, higher = more signal;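 also: probe is biotin-labelled aShh protein from a stem cell growth factor screen; measures binding of labelled protein to compounds printed on the slide; score merges feature fluorescence at 667 nm with signal-to-noise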
[18] = probe aNog binding to arrayed compounds – biochemical, biotinylated probe, 635/667 nm fluorescence, primary screen (AID 1115); settings: small-molecule microarray, higher = more signal;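 also: probe is biotinylated aNog protein used at 0.15 µg/mL for 1 h at 4 C; z-score combines 667 nm fluorescence of each spot with its signal to noise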
[19] = molecular target: Torsin-1A-interacting protein 1 (Homo sapiens) (UniProt Q5JTV8); assay: compound microarray binding of lysate hLAP1 – cell lysate, small-molecule microarray, COS7 lysate, 635/667 nm fluorescence, primary screen (AID 1116); settings: 635 nm fluorescence, higher = more signal
[20] = molecular target: Alpha-bungarotoxin (Bungarus multicinctus) (UniProt P60615); assay: compounds binding labelled alpha-BTX control protein – biochemical, small-molecule microarray, Alexa647 label, 635/667 nm fluorescence, artefact control for SMM control protein annotation, profiling panel (AID 1117); settings: alpha-BTX-A647 binding fluorescence, higher = more signal
Alpha-bungarotoxin (Bungarus multicinctus), sequence (P60615 whole entry, looked up): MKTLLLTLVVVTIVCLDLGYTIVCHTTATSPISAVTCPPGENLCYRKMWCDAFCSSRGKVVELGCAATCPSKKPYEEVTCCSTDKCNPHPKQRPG

Follistatin-related protein 3 (Homo sapiens), sequence (O95633 whole entry, looked up): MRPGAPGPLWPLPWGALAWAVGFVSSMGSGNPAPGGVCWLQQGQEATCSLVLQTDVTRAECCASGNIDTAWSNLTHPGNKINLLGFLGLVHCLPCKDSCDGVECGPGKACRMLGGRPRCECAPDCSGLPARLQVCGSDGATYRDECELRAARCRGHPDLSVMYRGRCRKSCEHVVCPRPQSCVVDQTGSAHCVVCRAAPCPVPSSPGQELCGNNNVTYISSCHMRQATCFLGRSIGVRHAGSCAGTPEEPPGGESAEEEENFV
Left-right determination factor 2 (Homo sapiens), sequence (O00292 whole entry, looked up): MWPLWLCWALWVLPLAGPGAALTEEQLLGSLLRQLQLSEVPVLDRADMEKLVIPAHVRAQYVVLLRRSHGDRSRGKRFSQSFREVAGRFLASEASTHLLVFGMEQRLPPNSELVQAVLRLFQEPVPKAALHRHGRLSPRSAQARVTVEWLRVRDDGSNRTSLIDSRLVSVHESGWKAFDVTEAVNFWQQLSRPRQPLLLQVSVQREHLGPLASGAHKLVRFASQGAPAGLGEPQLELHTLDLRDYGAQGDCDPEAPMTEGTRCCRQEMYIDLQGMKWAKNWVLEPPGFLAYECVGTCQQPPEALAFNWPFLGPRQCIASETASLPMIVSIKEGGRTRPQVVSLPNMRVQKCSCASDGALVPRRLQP
Epidermal growth factor receptor (Homo sapiens), sequence (P00533 whole entry, looked up): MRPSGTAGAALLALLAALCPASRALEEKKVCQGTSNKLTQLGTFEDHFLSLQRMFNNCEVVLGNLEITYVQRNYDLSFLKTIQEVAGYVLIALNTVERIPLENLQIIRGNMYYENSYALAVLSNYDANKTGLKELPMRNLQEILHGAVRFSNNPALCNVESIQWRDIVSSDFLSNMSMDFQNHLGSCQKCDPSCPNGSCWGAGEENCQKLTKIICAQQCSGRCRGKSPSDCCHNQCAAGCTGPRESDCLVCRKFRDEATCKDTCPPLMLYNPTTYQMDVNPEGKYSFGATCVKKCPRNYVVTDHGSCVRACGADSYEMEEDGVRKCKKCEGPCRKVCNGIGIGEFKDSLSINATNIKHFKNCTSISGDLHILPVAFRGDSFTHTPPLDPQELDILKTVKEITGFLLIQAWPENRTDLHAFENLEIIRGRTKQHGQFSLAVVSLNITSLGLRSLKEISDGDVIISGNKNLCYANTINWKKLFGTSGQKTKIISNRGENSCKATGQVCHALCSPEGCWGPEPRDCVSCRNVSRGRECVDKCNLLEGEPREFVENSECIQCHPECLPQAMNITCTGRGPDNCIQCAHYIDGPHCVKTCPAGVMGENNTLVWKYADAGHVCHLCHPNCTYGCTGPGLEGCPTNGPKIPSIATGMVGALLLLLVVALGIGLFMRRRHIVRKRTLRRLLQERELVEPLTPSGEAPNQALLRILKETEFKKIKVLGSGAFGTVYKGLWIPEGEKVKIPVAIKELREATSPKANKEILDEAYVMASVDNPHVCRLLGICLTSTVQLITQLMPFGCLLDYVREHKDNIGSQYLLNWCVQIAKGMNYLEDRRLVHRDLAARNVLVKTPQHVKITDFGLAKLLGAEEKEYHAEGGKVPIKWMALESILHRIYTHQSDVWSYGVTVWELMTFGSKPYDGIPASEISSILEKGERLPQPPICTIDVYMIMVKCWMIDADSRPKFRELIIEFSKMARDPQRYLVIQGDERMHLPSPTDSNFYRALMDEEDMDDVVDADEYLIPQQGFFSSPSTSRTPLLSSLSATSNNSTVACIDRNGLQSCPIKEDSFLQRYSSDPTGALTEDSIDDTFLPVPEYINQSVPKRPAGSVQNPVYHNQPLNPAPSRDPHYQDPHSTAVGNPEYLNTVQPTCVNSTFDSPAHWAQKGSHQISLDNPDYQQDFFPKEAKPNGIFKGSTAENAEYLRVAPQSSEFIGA
Dickkopf-related protein 1 (Homo sapiens), sequence (O94907 whole entry, looked up): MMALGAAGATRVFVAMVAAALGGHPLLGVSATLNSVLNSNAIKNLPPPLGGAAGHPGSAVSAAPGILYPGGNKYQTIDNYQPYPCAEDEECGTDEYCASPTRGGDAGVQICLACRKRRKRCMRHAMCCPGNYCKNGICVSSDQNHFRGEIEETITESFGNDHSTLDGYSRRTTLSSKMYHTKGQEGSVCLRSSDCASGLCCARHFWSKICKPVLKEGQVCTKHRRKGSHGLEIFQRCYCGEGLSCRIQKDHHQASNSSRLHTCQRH
Torsin-1A-interacting protein 1 (Homo sapiens), sequence (Q5JTV8 whole entry, looked up): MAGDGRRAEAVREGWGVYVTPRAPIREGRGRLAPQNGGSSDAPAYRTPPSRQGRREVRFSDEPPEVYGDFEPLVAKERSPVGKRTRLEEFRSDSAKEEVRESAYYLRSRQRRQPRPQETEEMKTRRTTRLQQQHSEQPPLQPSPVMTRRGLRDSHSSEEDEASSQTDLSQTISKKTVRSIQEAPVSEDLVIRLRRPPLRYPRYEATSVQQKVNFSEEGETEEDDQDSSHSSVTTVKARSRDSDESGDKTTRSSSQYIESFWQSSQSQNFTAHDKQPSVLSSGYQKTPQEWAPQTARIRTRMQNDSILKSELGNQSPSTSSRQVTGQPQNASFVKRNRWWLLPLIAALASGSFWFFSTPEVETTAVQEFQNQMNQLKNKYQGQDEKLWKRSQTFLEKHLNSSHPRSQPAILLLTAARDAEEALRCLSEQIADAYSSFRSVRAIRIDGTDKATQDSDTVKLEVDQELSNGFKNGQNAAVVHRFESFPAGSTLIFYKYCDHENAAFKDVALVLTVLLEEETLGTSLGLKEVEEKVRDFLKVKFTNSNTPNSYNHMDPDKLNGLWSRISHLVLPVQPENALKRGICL
Fibroblast growth factor 10 (Homo sapiens), sequence (O15520 whole entry, looked up): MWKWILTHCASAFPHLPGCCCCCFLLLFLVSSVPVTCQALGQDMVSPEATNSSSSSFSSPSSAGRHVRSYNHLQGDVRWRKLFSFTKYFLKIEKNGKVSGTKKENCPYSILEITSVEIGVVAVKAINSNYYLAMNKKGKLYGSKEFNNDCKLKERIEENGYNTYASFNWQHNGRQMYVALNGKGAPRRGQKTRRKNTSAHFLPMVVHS

| Compound | composite z-score [1] | composite z-score [2] | composite z-score [3] | z-score [4] | composite z-score [5] | composite z-score [6] | composite z-score [7] | composite z-score [8] | composite z-score [9] | composite z-score [10] | composite z-score [11] | z-score [12] | composite z-score [13] | composite z-score [14] | composite z-score [15] | composite z-score [16] | composite z-score [17] | composite z-score [18] | composite z-score [19] | composite z-score [20] |
| --- | --- | --- | --- | --- | --- | --- | --- | --- | --- | --- | --- | --- | --- | --- | --- | --- | --- | --- | --- | --- |
| COC(=O)[C@@]1(Cc2ccc(F)cc2)[C@H]2c3cc(C(=O)N(C)C)n(Cc4ccccn4)c3C[C@H]2CN1C(=O)c1ccccc1 | 1.19 | 1.37 | 1.14 | -2.82 (inactive) | 0.214 | 1.08 | 0.328 | 0.706 | 0.116 | 1.24 | 1.4 | -1.39 | 0.256 | 0.63 | 0.681 | -0.195 | -0.333 | 0.535 | 1.11 | 0.0404 |
| COCCOC(=O)N1C(=O)[C@@]2(c3cc(C#CC4=CCCCC4)ccc31)[C@H](C(=O)N1CCN(c3ncccn3)CC1)[C@H]1C(=O)O[C@H](c3ccccc3)[C@H](c3ccccc3)N1[C@@H]2c1ccc(OCCO)cc1 | -0.424 | 0.282 | 0.298 | -0.902 (inactive) | 1.3 | 1.18 | 0.959 | 1.37 | 0.994 | 1.26 | 0.973 | -1.46 | 0.819 | 0.585 | -0.252 | 0.0026 | -0.229 | 0.749 | 1.48 | 0.229 |
| C=C(/C(=C/C[C@@H](OC(=O)c1ccncc1)c1ccc(CO)o1)c1cc(C(=O)OC)ccc1OC)C(C)C | 1.32 | -0.0623 | -0.109 | 0.614 (inactive) | 1.3 | 1.14 | 0.439 | 1.13 | 0.432 | -0.0326 | 0.838 | -2.03 | 0.512 | 0.224 | -0.0294 | -0.063 | 0.0893 | 0.107 | 0.815 | 0.582 |
| C=C(CCCC)C(=O)CC[C@H](OC(=O)c1ccccc1-c1ccccc1C(=O)O)c1ccc(CO)o1 | 1.15 | -0.28 | -0.635 | 0.144 (inactive) | 1.51 | 1.1 | 0.264 | 1.2 | 1.02 | 0.64 | 1.42 | -0.872 | 0.645 | 0.856 | -0.771 | -0.0458 | -0.108 | 0.238 | 0.876 | 1.65 |
| CCCCN1CC=CC23O[C@@H]4/C=C\CCCOC(=O)C4[C@H]2C(=O)N(C(C)CO)[C@@H]3C1=O (stereo not given in full) | 1.62 | -0.292 | -0.305 | -0.577 (inactive) | -0.319 | -0.969 | -0.154 | -0.43 | 0.326 | 0.788 | -0.779 | -0.112 | -0.697 | -0.573 | -0.101 | -0.172 | -0.17 | -0.186 | -0.585 | -0.0491 |
| CCN(CC)c1ccc(N2CC=CC34O[C@@H]5C=CCOC(=O)[C@@H]5[C@H]3C(=O)N(CCCCCO)[C@@H]4C2=O)cc1 (stereo not given in full) | 1.85 | -0.0647 | 0.682 | 0.223 (inactive) | 0.126 | -0.453 | -1.53 | -1.22 | -0.413 | 1.1 | 0.221 | -0.323 | -0.938 | -0.385 | -0.0559 | 0.195 | 0.147 | 0.277 | 0.975 | -1.28 |
| C=C[C@H](C)[C@H](O)c1ccc(OCCO)cc1 | 0.771 | -0.564 | 0.883 | -0.961 (inactive) | -0.772 | -1.21 | -1.58 | -0.607 | -1.97 | -2.79 | -2.7 | -1.54 | -1.42 | -0.215 | 0.486 | -0.139 | -0.108 | -0.278 | -1.26 | -1.27 |
| Cc1ccc(S[C@]2(C(=O)NCC(C)C)CC(=O)N(Cc3ccccc3)[C@@H]2c2ccc(CO)cc2)cc1 | 0.959 | -0.0941 | 1.09 | 0.00364 (inactive) | -0.514 | -0.919 | -1.14 | -0.979 | -1.06 | -0.417 | 0.725 | -1.99 | -1.83 | -0.624 | -0.249 | -0.141 | -0.0904 | 0.596 | 0.769 | 0.147 |
| [N-]=[N+]=NCc1ccccc1C[C@]1(C(=O)NCc2ccccc2)COC(c2ccc(OCCCO)cc2)=N1 | 0.518 | -0.109 | 0.681 | -0.426 (inactive) | 0.447 | 0.431 | 0.0245 | -0.109 | -0.874 | 0.743 | 0.953 | -3.59 | -0.0623 | 0.614 | 0.345 | 0.027 | 0.0483 | -0.415 | 1.04 | 0.188 |
| COc1ccc([Si](C)(C)[C@@H]2[C@@H](CC(=O)N3Cc4ccccc4C[C@H]3CO)O[C@]3(C(=O)N(Cc4cccc(N5C(=O)COc6ccccc65)c4)c4ccccc43)[C@H]2C)cc1 | 0.321 | 0.542 | -0.602 | -1.82 (inactive) | 0.904 | 0.901 | 0.925 | 1.13 | 1.01 | 0.729 | 1.2 | -3.61 | 0.806 | 1.39 | 0.0626 | -0.103 | -0.214 | -0.253 | 0.875 | 0.875 |
| C[N+](C)(C)CCCC[C@@H]1NC(=O)[C@H]2C[C@@H](C(=O)O)[C@@H](c3cccc(OCCO)c3)N2C1=O | 2.08 | 2.39 | 1.38 | -0.246 (inactive) | 1.4 | 1.36 | 1.17 | 1.41 | 1.3 | 1.47 | 1.47 | -0.774 | 0.968 | 2.16 | 0.618 | 1.18 | 2.34 | 2.84 | 3.37 | 3.77 |
